From PubChem BioAssay (Tox21)
The source made the active and inactive calls. Unless noted, calls follow the shape of the dose curve; as a rule, active = well fitted curve in the direction sought with a large enough effect in the repeat runs; inconclusive = weak or mixed curves; inactive = no such curve, though single readings can be large; an effect the other way counts as inactive or inconclusive.

How the values were obtained:
[1] = qHTS assay for small molecules that induce genotoxicity in human embryonic kidney cells expressing luciferase-tagged ATAD5 (AID 651632); also: nearly all actives have a fitted effect of over 15% in size
In short: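 Increased luciferase signal from ATAD5-tagged reporter cells indicates DNA-damage-driven ATAD5 induction. HEK293T cells are treated for 16 hr at 37C before detection with Amplite.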

[2] = qHTS assay for small molecule agonists of the p53 signaling pathway - cell viability (AID 651633; calls by dose curve; also: nearly all actives have a fitted effect of over 30% in size; also: potency is read from the fitted curve at half-maximal effect)
In short: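 Viability counter-read: CellTiter-Glo luminescence (30 min, room temperature) in the same p53RE-bla plates. These plates had been exposed to compounds for 16 h at 37 C.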

[3] = qHTS assay for small molecules that induce genotoxicity in human embryonic kidney cells expressing luciferase-tagged ATAD5 - cell viability (AID 651634; calls by dose curve; also: nearly all actives have a fitted effect of over 25% in size; also: potency is read from the fitted curve at half-maximal effect)
In short: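 Cytotoxicity counterscreen in HEK293T cells bearing an ATAD5-luciferase reporter: live-cell protease activity measured by CellTiter-Fluor fluorescence after 15.5 hr compound exposure.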

[4] = qHTS assay for small molecule disruptors of the mitochondrial membrane potential - cell viability (AID 720634; calls by dose curve;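 also: human HepG2 liver cancer cells; nearly all actives have a fitted effect of over 20% in size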)
In short: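 After overnight attachment at 37 C, HepG2 cells received compound or DMSO vehicle for 1 hr. Viability is then taken from ATP-driven luminescence following a 30 min room-temperature CellTiter-Glo step.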

[5] = qHTS assay to test for compound auto fluorescence at 590 nm (red) in HepG2 cells (AID 720674)
In short: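 We screened compounds on adherent HepG2 cells, incubating them for an hour at 37 C in 5% CO2 before reading emission at 590 nm under 540 nm excitation; values reflect equivalence to Rose Bengal sodium fluorescence.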

[6] = qHTS assay to test for compound auto fluorescence at 535 nm (green) in HepG2 cells (AID 720675)
[7] = qHTS assay to test for compound auto fluorescence at 460 nm (blue) in HEK293 cells (AID 720678)
In short: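 Triamterene serves as the blue fluorophore standard. Compound signal at 405/460 nm is read in HEK293 wells (2,000 cells, 10% dialyzed FBS) after overnight treatment at 37C.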

[8] = qHTS assay to test for compound auto fluorescence at 590 nm (red) in HEK293 cells (AID 720679)
In short: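 We plated HEK293 cells in 10% dialyzed FBS medium, let them adhere for 4-5 hr, then added 23 nL compound. Overnight at 37C and 5% CO2 preceded fluorescence measurement at 540/590nm.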

[9] = qHTS assay to test for compound auto fluorescence at 535 nm (green) in HEK293 cells (AID 720680)
[10] = qHTS assay to test for compound auto fluorescence at 460 nm (blue) in HEK293 cell free culture (AID 720681)
In short: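 Blue fluorescence (Ex 405/Em 460 nm, triamterene-equivalent) was read immediately after pin transfer of compound or DMSO into medium (DMEM, 10% FBS) without cells.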

[11] = qHTS assay to test for compound auto fluorescence at 535 nm (green) in HEK293 cell free culture (AID 720682)
In short: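 Cell-free medium (DMEM, 10% FBS) receives compound or DMSO by pintool. Plate read directly at Ex 485/Em 535 nm. Signal converted to fluorescein equivalency.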

[12] = qHTS assay to test for compound auto fluorescence at 590 nm (red) in HEK293 cell free culture (AID 720683)
In short: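 Red-channel autofluorescence of compounds in culture medium (DMEM, 10% FBS), no cells, measured at 540/590 nm. Rose Bengal sodium is the reference fluorophore for equivalence.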

[13] = qHTS assay to test for compound auto fluorescence at 590 nm (red) in HepG2 cell free culture (AID 720684)
In short: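 Steps: dispense MEM/10% FBS medium, no cells; pin compound or DMSO vehicle; read red channel, Ex/Em 540/590 nm. Output given as Rose Bengal sodium equivalents.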

[14] = qHTS assay to test for compound auto fluorescence at 460 nm (blue) in HepG2 cell free culture (AID 720685)
In short: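 Compound (23 nL) or DMSO pinned into cell-free MEM with 10% FBS; blue fluorescence read at 405/460 nm excitation/emission, expressed as auto-fluorescence equivalency to triamterene.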

[15] = qHTS assay to test for compound auto fluorescence at 535 nm (green) in HepG2 cell free culture (AID 720686)
[16] = qHTS assay to test for compound auto fluorescence at 460 nm (blue) in HepG2 cells (AID 720687)
In short: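 Blue-channel autofluorescence (Ex/Em 405/460 nm, triamterene-equivalent) was measured after 1 hr compound exposure at 37 C, 5% CO2. Cells were HepG2, plated overnight at 37 C in MEM plus 10% FBS.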

[17] = target: Glucocorticoid receptor (Homo sapiens) (UniProt P04150); assay: qHTS assay to identify small molecule agonists of the glucocorticoid receptor (GR) signaling pathway (AID 720691; active = well fitted activation curve with a large enough effect in the signal ratio in the repeat runs, not every such curve was filed as active; inconclusive = weak or mixed curves, or effect the other way; inactive = no such curve, though single readings can be large or run the other way; the % refers to the signal ratio; also: potency is read from the fitted curve at half-maximal effect); details: GR-bla HeLa, beta-lactamase reporter ratio, 18 h; activation: at 62.4 µM (top of the series)
Sequence of Glucocorticoid receptor (Homo sapiens) (P04150 whole entry, looked up): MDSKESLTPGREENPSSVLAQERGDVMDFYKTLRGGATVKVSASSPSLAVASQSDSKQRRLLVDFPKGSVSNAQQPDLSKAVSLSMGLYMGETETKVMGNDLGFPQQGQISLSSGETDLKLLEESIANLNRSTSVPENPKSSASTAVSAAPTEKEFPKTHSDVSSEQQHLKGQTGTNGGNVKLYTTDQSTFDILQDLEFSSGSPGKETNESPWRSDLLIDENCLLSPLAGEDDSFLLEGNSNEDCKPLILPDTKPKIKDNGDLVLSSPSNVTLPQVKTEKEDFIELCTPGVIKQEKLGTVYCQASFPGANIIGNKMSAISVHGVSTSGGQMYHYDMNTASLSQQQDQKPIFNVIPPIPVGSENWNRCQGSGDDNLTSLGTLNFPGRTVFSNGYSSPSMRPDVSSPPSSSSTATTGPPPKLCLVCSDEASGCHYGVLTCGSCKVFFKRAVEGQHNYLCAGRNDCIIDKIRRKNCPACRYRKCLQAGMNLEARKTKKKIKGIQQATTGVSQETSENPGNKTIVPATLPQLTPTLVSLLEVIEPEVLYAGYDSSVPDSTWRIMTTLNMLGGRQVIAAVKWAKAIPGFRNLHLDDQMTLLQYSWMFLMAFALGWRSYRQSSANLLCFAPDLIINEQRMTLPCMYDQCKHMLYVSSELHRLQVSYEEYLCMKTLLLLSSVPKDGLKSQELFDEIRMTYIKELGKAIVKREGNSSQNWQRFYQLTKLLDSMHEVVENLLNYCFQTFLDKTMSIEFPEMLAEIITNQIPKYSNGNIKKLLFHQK
In short: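 Agonist mode in a HeLa line carrying a GRE-controlled beta-lactamase reporter. Compounds act for 18 h at 37 C before a 2 h room-temperature FRET substrate step and fluorescence reading.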

[18] = target: Glucocorticoid receptor (Homo sapiens) (UniProt P04150); assay: qHTS assay to identify small molecule antagonists of the glucocorticoid receptor (GR) signaling pathway (AID 720692; active = well fitted inhibition curve with a large enough effect in the signal ratio in the repeat runs, not every such curve was filed as active; inconclusive = weak or mixed curves, or effect the other way; inactive = no such curve, though single readings can be large or run the other way; the % refers to the signal ratio)
In short: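 Cells plated, rested 4 h at 37 C/5% CO2; compounds in DMSO pin-transferred; dexamethasone added to 5 nM final; 18 h at 37 C; B/G FRET substrate added, 2 h room temperature; fluorescence measured.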

Measured: Potency

CCN1C(=O)NC(c2ccccc2)C1=O (centres undefined)
inactive: all assays above

C[C@H]1C[C@@H]2[C@H]([C@@H](O)C[C@@]3(C)[C@H]2CC[C@]3(O)C(=O)COC(=O)CCC(=O)O)[C@@]2(C)C=CC(=O)C=C12
active: [17] 0.0268 µM [inconclusive]
not listed: [13] | [18]
inactive: all other assays above

CCCCC(F)(F)[C@@]1(O)CC[C@H]2[C@@H](CC(=O)[C@@H]2CCCCCCC(=O)O)O1
not listed: [14] | [18]
inactive: all other assays above

CN(C)CC/C=C1/c2ccccc2CSc2ccccc21
not listed: [16]
inactive: all other assays above

CCCCCCCCCCCCCCCC(=O)OCCC1CCN(CCCN2c3ccccc3Sc3ccc(S(=O)(=O)N(C)C)cc32)CC1
inactive: all assays above

CN1CCC(CN2c3ccccc3Sc3ccccc32)C1 (centres undefined)
not listed: [13] | [17] | [18]
inactive: all other assays above

CCN(CC)CCOCCOC(=O)C(CC)(CC)c1ccccc1
not listed: [14] | [17] | [18]
inactive: all other assays above

CN1[C@@H]2CC[C@H]1CC(OC(c1ccccc1)c1ccccc1)C2 (some centres undefined)
inactive: all assays above

CC(C)(CO)[C@@H](O)C(=O)NCCCC(=O)O
not listed: [16] | [18]
inactive: all other assays above

C[C@H](/C=C/[C@H](C)C(C)(C)O)[C@H]1CC[C@H]2/C(=C/C=C3C[C@@H](O)C[C@H](O)C3)CCC[C@]12C
active: [2] 8.41 µM
not listed: [12] | [18]
inactive: all other assays above

NS(=O)(=O)c1cc2c(cc1Cl)NC(Cc1ccccc1)NS2(=O)=O (centres undefined)
inactive: all assays above

NNc1nnc(Cc2ccncc2)c2ccccc12
inactive: all assays above

CCCOc1cc(N)ccc1C(=O)OCCN(CC)CC
not listed: [13] | [17] | [18]
inactive: all other assays above

C/C1=C2N=C(/C=C3N=C(/C(C)=C4\[N-]C(C(CC(N)=O)C4(C)CCC(=O)NCC(C)OP(=O)([O-])OC4C(CO)OC(n5cnc6cc(C)c(C)cc65)C4O)C4(C)N=C1C(CCC(N)=O)C4(C)CC(N)=O)C(CCC(N)=O)C\3(C)C)C(CCC(N)=O)C/2(C)CC(N)=O.[CH3-].[Co+3] (centres undefined)
active: [3] 23.7 µM
inactive: all other assays above
